Inconclusive results are not listed. Activity calls are given as the source filed them. Calls follow the shape of the dose curve; as a rule, active = well fitted curve in the direction sought with a large enough effect; inconclusive = small, poorly fitted or top-dose-only effect, or another doubt; inactive = no such curve, though single readings can be large or run the other way.
The compounds below were run against phosphoglycerate mutase (Leishmania major) (UniProt Q4Q090) (assay: qHTS Validation Assay to Find Inhibitors of Phosphoglycerate Mutase (AID 504548)). Settings: biochemical enzyme activity; series mostly up to 57.5 µM.
Sequence of phosphoglycerate mutase (Leishmania major) (Q4Q090 1-553): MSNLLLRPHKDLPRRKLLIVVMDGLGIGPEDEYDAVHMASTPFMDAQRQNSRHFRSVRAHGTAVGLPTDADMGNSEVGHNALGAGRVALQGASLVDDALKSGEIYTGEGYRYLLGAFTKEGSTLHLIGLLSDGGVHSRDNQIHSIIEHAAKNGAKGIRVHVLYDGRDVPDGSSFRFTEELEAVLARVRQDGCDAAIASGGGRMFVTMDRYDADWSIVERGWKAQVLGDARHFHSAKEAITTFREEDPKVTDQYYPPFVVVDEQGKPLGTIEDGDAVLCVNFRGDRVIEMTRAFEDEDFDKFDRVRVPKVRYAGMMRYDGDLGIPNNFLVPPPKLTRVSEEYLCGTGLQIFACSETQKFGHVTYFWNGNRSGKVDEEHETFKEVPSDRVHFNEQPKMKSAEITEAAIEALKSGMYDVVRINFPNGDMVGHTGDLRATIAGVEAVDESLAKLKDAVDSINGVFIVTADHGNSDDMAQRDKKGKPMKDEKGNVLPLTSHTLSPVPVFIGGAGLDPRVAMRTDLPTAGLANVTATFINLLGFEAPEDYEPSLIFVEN
Description: NIH Molecular Libraries Probe Production Network [MLPCN]
NIH Chemical Genomics Center [NCGC]
PI Name: Malcolm Walkinshaw, University of Edinburgh
Several species of the Trypanosomatidae family of parasitic protozoans cause a spectrum of diseases throughout the tropical and subtropical world. Sleeping sickness, caused by two subspecies of Trypanosoma brucei, is endemic to areas of sub-Saharan Africa, while Chagas disease, a manifestation of Trypanosoma cruzi infection, is prevalent throughout Central and South America. In addition, many species of Leishmania are responsible for a range of cutaneous and visceral diseases, causing ulcers, destructive lesions and kalaazar, a lethal infection of the viscera. Collectively, these organisms infect 30 million people worldwide (~500 million live in endemic areas), and account for ~130,000 deaths annually. Given their debilitating and prevalent nature, trypanosomatid parasites impose a heavy medical, economic and social burden on entire populations, primarily in the developing world. The problem is further exacerbated by the fact that existing treatments have progressed little in the past 50 years, and current drugs show high toxicity and poor efficacy.
Blood-stream stages of T. brucei are entirely dependent on glycolysis as a source of ATP, and the tricarboxylic acid cycle and oxidative phosphorylation are both repressed. Glycolysis in axenically cultured T. cruzi, representing the intracellular pathogenic stage, is also essential for these parasites. […] Previous studies have shown that the glycolytic enzyme, phosphoglycerate mutase (PGAM), is a viable target for drugs to kill these parasites. […] Furthermore, the cobalt centers present within PGAM are only found in trypanosomatid and plant PGAMs, and are known to be required for activity, thereby providing an additional target. Moreover, trypanosomatid PGAMs are completely different from the enzyme that performs the same function in humans: the parasite and host enzymes share no structural or even mechanistic features; specificity is therefore unlikely to be an issue.
NCGC Assay Protocol Summary:
Briefly, 3ul of substrate buffer (all columns) are dispensed into Greiner white solid bottom 1536-well assay plates. Compounds are then transferred via Kalypsys pin tool equipped with 1536-pin array (10nl slotted pins, V&P Scientific, San Diego, CA). Following addition of compound, 1ul of Lm PGAM (1.25nM final concentration, columns […]) is added to initiate the reaction; columns 3-4 receive only TEA buffer as negative controls. The plates are then incubated at room temperature for 45 minutes. Kinase-GloPlus reagent is added (2ul) and plates incubated for 10 minutes, before being transferred to a ViewLux high-throughput CCD imager (PerkinElmer) wherein single end-point measurements of luminescence are acquired using a clear filter. All reagents are diluted in an assay buffer consisting of 100 mM TEA (pH 7.6), 5 mM MgCl2 and 0.01% Tween-20.
With `O=C(NCCN1CCOCC1)c1ccc(Cl)cc1` the outcome was “inactive”.
For `Clc1ccc(Cn2c(CN3CCCC3)nc3ccccc32)cc1`, the outcome was “inactive”.
In the case of `CC(=O)O[C@]1(C(C)=O)CC[C@H]2[C@@H]3C=C(Cl)C4=CC(=O)[C@@H]5C[C@@H]5[C@]4(C)[C@H]3CC[C@@]21C`, the outcome is reported as “inactive”.
`O=C1NCC2(CCN(CCc3ccccc3)CC2)O1` was tested, and the outcome was “inactive”.
With `CCN(CC)CCOC(=O)c1ccc(N)cc1` the outcome was “inactive”.
`CN(C)CCC(c1ccccc1)c1ccccn1` (stereo not given) was tested, and the outcome was “inactive”.
`CC1(C)CCC2=C(O1)c1ccccc1C(=O)C2=O` was tested, and the outcome was “inactive”.
In the case of `CC(C)(C)c1ccc(C(O)CCCN2CCC(C(O)(c3ccccc3)c3ccccc3)CC2)cc1` (stereo not given), the outcome is reported as “inactive”.
`CCCCCN(C)CCC(O)(P(=O)(O)O)P(=O)(O)O` was tested, and the outcome was “inactive”.
`C[N+](C)(C)CC(=O)O` was tested, and the outcome was “inactive”.
`CC(=O)N[C@@H](CS)C(=O)O` was tested, and the outcome was “inactive”.
With `CCN(CC)C(=O)c1ccc(O)c(OC)c1` the outcome was “inactive”.
`O=C1NC(=O)C(c2ccccc2)(c2ccccc2)N1` was tested, and the outcome was “inactive”.
In the case of `CCN1CCC[C@H]1CNC(=O)c1cc(S(N)(=O)=O)ccc1OC`, the outcome is reported as “inactive”.
`CCCNC(=O)NS(=O)(=O)c1ccc(Cl)cc1` was tested, and the outcome was “inactive”.
`COc1cccc(-c2cc(=O)c3ccccc3o2)c1N` was tested, and the outcome was “inactive”.
`Cc1cccc(C)c1OCC(C)N` (stereo not given) was tested, and the outcome was “inactive”.
`CC(C)NCC(O)COc1cccc2[nH]ccc12` (stereo not given) was tested, and the outcome was “inactive”.
With `NCCS` the outcome was “inactive”.
`O=C(O)CCc1nc(-c2ccccc2)c(-c2ccccc2)o1` was tested, and the outcome was “inactive”.
In the case of `CCN(CC)CCNC(=O)c1ccc(N)cc1`, the outcome is reported as “inactive”.
In the case of `COC(=O)[C@@H]1[C@H]2C[C@H]3c4[nH]c5ccccc5c4CCN3C[C@@H]2CC[C@@H]1O`, the outcome is reported as “inactive”.
With `C[N+](C)(C)CCCCCC[N+](C)(C)C` the outcome was “inactive”.
With `O=c1c(-c2ccc(O)cc2)coc2cc(O)ccc12` the outcome was “inactive”.
`NC(N)=Nc1nc(CSCC/C(N)=N/S(N)(=O)=O)cs1` was tested, and the outcome was “inactive”.
In the case of `CC(=O)CCCCn1c(=O)c2c(ncn2C)n(C)c1=O`, the outcome is reported as “inactive”.
With `CCCCC1C(=O)N(c2ccccc2)N(c2ccccc2)C1=O` the outcome was “inactive”.
With `COc1ccc(Cc2nccc3cc(OC)c(OC)cc23)cc1OC` the outcome was “inactive”.
In the case of `COc1ccccc1N1CCN(CCCNc2cc(=O)n(C)c(=O)n2C)CC1`, the outcome is reported as “inactive”.
With `CC(=O)c1ccc(S(=O)(=O)NC(=O)NC2CCCCC2)cc1` the outcome was “inactive”.
For `CC1=C(/C=C/C(C)=C/C=C/C(C)=C/C(=O)Nc2ccc(O)cc2)C(C)(C)CCC1`, the outcome was “inactive”.
In the case of `Clc1ccc(C(c2ccc(Cl)cc2)n2cc[n+](CC(OCc3ccc(Cl)cc3Cl)c3ccc(Cl)cc3Cl)c2)cc1` (stereo not given), the outcome is reported as “inactive”.
For `CCn1cc(C(=O)O)c(=O)c2ccc(C)nc21`, the outcome was “inactive”.
`CC(C)OC(=O)C(C)(C)Oc1ccc(C(=O)c2ccc(Cl)cc2)cc1` was tested, and the outcome was “inactive”.
For `CC/C(=C(\c1ccccc1)c1ccc(OCCN(C)C)cc1)c1ccccc1`, the outcome was “inactive”.

From PubChem BioAssay (NCATS)
